This passage reports outcome and AC50 results from PubChem BioAssay (EPA / NIEHS).

Results filed as inconclusive are left out. Activity calls are given as the source filed them. Rule for the calls: active = hit-call score of the fitted dose curve at least 0.9, where 1 is the maximum; inconclusive = response in the unintended direction; inactive = score below 0.9.

Usually AC50 stands for the midpoint of the concentration-response curve, whichever way the signal moves.

Assay [1] in a line: ACEA_AR_agonist_AUC_viability: ACEA Biosciences xCELLigence Real-Time Cell Analysis on Androgen Receptor Agonism for Viability (AID 2283775).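 For AC50: viability read 80 hours after compound addition.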 Summed up: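 22Rv1 cells; impedance growth kinetics; 8-pt 1:4 dilutions from 100 uM top final, ≤0.5% DMSO; n = 2; 80 h read; AUC viability, loss-of-signal vs DMSO.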
Assay [2] is described as follows: ACEA_AR_antagonist_AUC_viability: ACEA Biosciences xCELLigence Real-Time Cell Analysis on Androgen Receptor Antagonism for Viability (AID 2283776).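 Note: 22Rv1 human prostate cancer cells growing on impedance electrode plates; area under impedance growth curve at 80 h after dosing as viability; hits lower the growth signal relative to DMSO meaning cytotoxicity.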 In a few lines:
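Impedance read-out (RT-CES): area under growth curve at 80 h post-dose, loss of signal scored vs DMSO baseline. 22Rv1 cells; 8-pt 1:4 series, top 100 uM final, ≤0.5% DMSO; biological duplicate.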

A short description of assay [3]: ACEA_ER_AUC_viability: ACEA Biosciences xCELLigence Real-Time Cell Analysis on Estrogen Receptor Agonism for Viability (AID 2283782).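 Note: hit means loss of impedance signal meaning reduced cell growth or viability.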 In a few lines:
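Viability endpoint: reduced impedance area under the curve relative to DMSO, recorded by real-time electrode sensing over ~80 h of continuous exposure. Duplicate plates of T47D in hormone-depleted medium; eight concentrations, 1:4 dilutions, 100 uM maximum.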

Assay [4] can be described thus: STM_H9_NormalizedViability: Cytotoxicity Assessment at 120 hours in the Stemina devTOX quickPredict H9 human embryonic stem cell (hESC)-based Assay (AID 2283784). Summed up: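 Viability of the cell layer was taken from live-cell protease cleavage of a fluorogenic substrate after compound exposure of undifferentiated H9 stem cells, with replenishment each 24h. Fluorescence was normalized to vehicle (0.1% DMSO).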

Assay [5] concerns the target AR (gene 367) (UniProt P10275). Put plainly: ACEA_AR_agonist_80hr: ACEA Biosciences xCELLigence Real-Time Cell Analysis on Androgen Receptor Agonism for Proliferation (AID 2283783).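 Note: hits increase impedance growth signal above DMSO baseline.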 In a few lines: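 Eight concentrations, 1:4 serial dilution from a 100 uM final top, in biological duplicate. Impedance-based real-time growth of 22Rv1 cells after overnight baseline, recorded hourly and read at 80 hours. Controls: testosterone, MG132, assay media.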

For assay [6], the target named is AR (gene 367) (UniProt P10275). Briefly: ACEA_AR_antagonist_80hr: ACEA Biosciences xCELLigence Real-Time Cell Analysis on Androgen Receptor Antagonism for Proliferation (AID 2283787).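 Note: 22Rv1 human prostate cancer cells with growth followed by electrical impedance; hits lower the impedance growth signal relative to DMSO.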 In a few lines: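 Impedance-based real-time growth of 22Rv1 prostate cells, read 80 h after dosing. Eight concentrations, 1:4 series, top 100 uM final (0.5% DMSO), n = 2; signal decrease scored against DMSO.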
Sequence of AR (gene 367) (P10275 whole entry, looked up): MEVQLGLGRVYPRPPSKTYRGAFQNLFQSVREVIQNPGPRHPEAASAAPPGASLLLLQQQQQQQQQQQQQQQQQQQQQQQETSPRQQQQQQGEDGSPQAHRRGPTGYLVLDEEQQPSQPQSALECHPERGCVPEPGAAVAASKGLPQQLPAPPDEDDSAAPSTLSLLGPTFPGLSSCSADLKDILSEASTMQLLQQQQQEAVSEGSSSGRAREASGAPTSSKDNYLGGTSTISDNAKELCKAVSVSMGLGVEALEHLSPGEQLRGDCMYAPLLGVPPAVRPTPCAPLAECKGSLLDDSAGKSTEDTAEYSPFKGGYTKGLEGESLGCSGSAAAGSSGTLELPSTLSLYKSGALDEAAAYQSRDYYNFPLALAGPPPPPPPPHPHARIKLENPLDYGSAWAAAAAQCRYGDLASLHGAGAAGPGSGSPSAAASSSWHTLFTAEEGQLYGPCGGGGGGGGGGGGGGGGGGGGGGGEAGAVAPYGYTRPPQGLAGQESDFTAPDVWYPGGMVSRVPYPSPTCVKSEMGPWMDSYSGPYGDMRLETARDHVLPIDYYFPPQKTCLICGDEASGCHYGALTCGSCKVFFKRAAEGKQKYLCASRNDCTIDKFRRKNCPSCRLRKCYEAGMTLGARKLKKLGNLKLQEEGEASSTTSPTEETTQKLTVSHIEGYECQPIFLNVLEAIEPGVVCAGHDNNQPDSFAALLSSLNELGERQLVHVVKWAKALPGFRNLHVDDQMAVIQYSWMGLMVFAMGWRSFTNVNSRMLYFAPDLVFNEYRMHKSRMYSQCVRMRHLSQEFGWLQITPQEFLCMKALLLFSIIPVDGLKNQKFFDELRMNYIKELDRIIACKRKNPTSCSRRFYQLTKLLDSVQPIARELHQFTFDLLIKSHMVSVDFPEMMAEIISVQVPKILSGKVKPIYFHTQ

For `COc1cc(Cl)c(OC)cc1Cl`, the molecule was classed as inactive in assay [1], in assay [2] and in assay [3].
As to `CCN(CC)c1nc(C)cc(OP(=S)(OC)OC)n1`, the AC50 is 87.1 µM (active) in assay [1] and 83.3 µM (active) in assay [2]. In addition, the call in assay [3] was inactive.
On to `C=CCOC(=O)C(C)(C)OC(=O)c1cc(-n2c(=O)cc(C(F)(F)F)n(C)c2=O)ccc1Cl`, for which the AC50 in assay [1] and in assay [2] was 50.5 µM (active) in each case.
For the molecule `CO/N=C(/C1=NOCCO1)c1ccccc1Oc1ncnc(Oc2ccccc2Cl)c1F`, the AC50 in assay [1] was 43 µM (active); in assay [2] it was 55.5 µM (active); in assay [3], 91.8 µM (active); in assay [4], 35.2 µM (active).
Regarding `CC(C)C1(C)N=C(c2ncccc2C(=O)O)NC1=O` (stereo not given), the molecule was called inactive in assay [1], in assay [2] and in assay [4].
With `CS(=O)(=O)c1cc(C(F)(F)F)ccc1C(=O)c1cnoc1C1CC1`, the call in assay [2], in assay [3] and in assay [4] was inactive.
Turning to `CCOP(=O)(OCC)Oc1nc(Cl)c(Cl)cc1Cl`, the AC50 in assay [1] is 72.4 µM (active); in assay [2], 72.7 µM (active); in assay [3], 68.3 µM (active); in the assay with AR (gene 367) [6], 76 µM (active). The call in the assay with AR (gene 367) [5] was inactive.
On to `CCCCOCN(C(=O)CCl)c1c(CC)cccc1CC`, for which the AC50 in assay [1] is 85.2 µM (active); in assay [2], 70.9 µM (active); in assay [3] it was 87.6 µM (active); with AR (gene 367) [5] it was 10.5 µM (active); with AR (gene 367) [6], 75.7 µM (active).
Consider `CCNC(=O)NC(=O)C(C#N)=NOC`, for which the molecule was called inactive in assay [2], in assay [3] and in assay [4].
As to `COc1cc(OC)nc(NC(=O)NS(=O)(=O)c2ncccc2OCC(F)(F)F)n1`, the outcome in assay [1] and in assay [4] was inactive.
For `Cc1cc(C)nc(Nc2ccccc2)n1`, the outcome in assay [1], in assay [2], in assay [3] and in assay [4] was inactive.
As for `CCCCC(C#N)(Cn1cncn1)c1ccc(Cl)cc1` (stereo not given), the AC50 in assay [1] was 83.1 µM (active); in assay [2] it was 79 µM (active); in assay [4], 56 µM (active). Moreover, the result in assay [3] was inactive.
For `CCCN(CC)CC1COC2(CCC(C(C)(C)C)CC2)O1` (stereo not given), the AC50 in assay [1] was 77.3 µM (active); in assay [2] it was 77.7 µM (active); in assay [3] it was 81 µM (active). For the same molecule, in assay [4], the outcome was inactive.
